# In the supplement of paper PMC3334620:
# Over roughly 33,000 sequences, “E-score (-0.5 to 0.5)” has its median near -0.0034; the highest 2% begin near 0.25. For the sample, the highest values were picked, then their nearest neighbours and some sequences at random.
# Molecular target: T1, Yap3 (UniProt P38749)
# T1 sequence: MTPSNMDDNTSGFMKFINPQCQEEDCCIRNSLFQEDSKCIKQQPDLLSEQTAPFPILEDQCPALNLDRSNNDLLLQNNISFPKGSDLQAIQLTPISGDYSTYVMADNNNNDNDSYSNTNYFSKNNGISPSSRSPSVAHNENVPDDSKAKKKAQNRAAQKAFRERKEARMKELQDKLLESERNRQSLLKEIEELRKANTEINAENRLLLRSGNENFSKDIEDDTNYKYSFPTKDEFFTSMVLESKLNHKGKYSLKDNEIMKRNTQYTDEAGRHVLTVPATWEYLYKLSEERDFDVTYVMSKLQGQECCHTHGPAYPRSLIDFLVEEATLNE
# Assay: PBM E-score (8-mer binding enrichment) (E-score (-0.5 to 0.5)); higher = stronger / more preferred TF binding
# Settings: protein concentration: 100 nM; construct: GST-full length
# Experimental: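 Universal 'all 10-mer' protein binding microarrays (Agilent AMADID 015681) probed with GST-tagged S. cerevisiae TFs (full-length or DBD) made by in vitro transcription/translation (PURExpress), about 100-200 nM. Bound TF was detected with fluorescent anti-GST. Each ungapped 8-mer (which stands for itself and its reverse complement) is scored by the PBM enrichment score (E-score), a modified Wilcoxon-Mann-Whitney statistic from -0.5 to +0.5, computed with the Universal PBM Analysis Suite. Scale: above 0.35 generally sequence-specific binding.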
row,Sequence,PBM E-score
1,AGATTACC,0.155
2,ACATAACT,0.192
3,ACGTAATG,0.354
4,ACACTAAA,0.261
5,AACAAAAG,0.164
6,AATATTTA,0.295
7,ACTATTAG,0.136
8,AATATGAG,0.0655
9,GAAAATTA,0.207
10,ATTAACAA,0.282
11,TAATAAGA,0.136
12,ATACTACC,0.0377
13,GTTACTAA,0.339
14,AGAGAGCC,-0.201
15,ACCACTCG,0.0759
16,AACGGAAT,0.262
17,CTCTAAAC,0.167
18,ACATGTAA,0.184
19,GAGTCTAA,0.00387
20,ACACTGAT,0.0678
21,CGTTGTGA,-0.0712
22,GTAGGGAA,0.0975
23,AATTAATC,0.0963
24,CTGCCCAA,-0.122
25,CAATATTA,0.226

row,Sequence,PBM E-score
1,ATGACGTA,0.277
2,ACCTGAAG,0.00792
3,GTTATAAC,0.162
4,CTTAATTA,0.174
5,AGAGGAAG,-0.0758
6,ATATATCA,0.118
7,ATTACGTC,0.33
8,ACTAAGAC,-0.0709
9,AATAAAGG,-0.0245
10,ACATATTA,0.305
11,GCTCCTCC,-0.294
12,CGGTTCGA,0.0689
13,CATACGTA,0.156
14,GCTCGCGA,0.109
15,TCCATGGA,0.142
16,AAATTCGG,0.153
17,TAGAGCTA,-0.0728
18,GGAGAAGA,-0.148
19,ATTAATCA,0.287
20,ATACGTAT,0.296
21,CTTTACTA,0.22
22,AGGTATAA,0.0868
23,AAGTCATC,-0.0947
24,ATATTCTA,0.175
25,CTATGATC,-0.0167

row,Sequence,PBM E-score
1,GGATCCAC,-0.0381
2,ATTAATCC,0.0925
3,AACTGCTA,0.00439
4,AAATTACT,0.304
5,AATAATGA,0.0556
6,ATAATTCC,0.163
7,ACAGAGGA,-0.00698
8,AGTATAAG,0.193
9,GTTCATAA,0.0365
10,CTATTACA,0.163
11,TAGCAAGA,0.0496
12,GAGAAGCA,-0.118
13,AAGCGCTT,0.321
14,GCTCACAA,0.0362
15,ATACAAAA,0.284
16,AATTACCA,0.256
17,ACCTAAAC,0.122
18,CTCAAGAC,-0.133
19,CGATTAGC,-0.102
20,AAAAATTA,0.29
21,ATCGCTGG,-0.223
22,CAAATTTA,0.203
23,TACTAAAA,0.255
24,CCTTATTA,0.33
25,CTTACGAC,0.0511

row,Sequence,PBM E-score
1,ATAATATC,0.194
2,ATATTACC,0.276
3,TCTATTAA,0.188
4,AACAAAAC,0.239
5,ATTACTGA,0.154
6,ATTAGTTA,0.291
7,AAATGAAA,0.324
8,ACAATTCT,0.0509
9,TTATTAAA,0.34
10,CGGTTACC,-0.159
11,CGAATTTC,0.298
12,AATATCAA,0.244
13,CAACATAC,0.0807
14,CTACTACA,0.225
15,AAATTAGA,0.201
16,CAGAAACC,0.0742
17,CTGACTAC,-0.0607
18,AATCAACG,0.109
19,ACTACCTG,0.0736
20,CCAGCAAA,0.0803
21,TGACTGCA,-0.167
22,ATTTAGTA,0.289
23,CTTAATAC,0.0534
24,GTTGGCTA,0.12
25,ATTAGTGA,0.179

row,Sequence,PBM E-score
1,GCATACGA,-0.062
2,GTATTACA,0.291
3,AATGTTGA,0.0691
4,AGTTTTCC,0.0722
5,AAGCCTTC,-0.0737
6,CAATCGGC,-0.0271
7,AATTATCG,0.267
8,GCCAAGTA,-0.0708
9,CGTTGAAC,-0.07
10,ATAACCTG,-0.0425
11,ATACATAC,0.0937
12,ATTAGTCA,0.42
13,AACTAAAA,0.148
14,CGCGAGAG,-0.0457
15,AAACTAAT,0.272
16,AGCTTTCC,-0.0722
17,CCTCAGGA,-0.184
18,ACTCGTTC,-0.0576
19,ATTATGAA,0.261
20,TGCGTAAA,0.132
21,AACAGTCG,-0.0471
22,TATCAACA,0.123
23,ACAGAAAC,0.285
24,CTCTCGGA,0.00281
25,AGTATAAC,-0.0565

row,Sequence,PBM E-score
1,AACAACAT,0.191
2,ACAAAGAA,0.257
3,AGACTTCC,-0.161
4,ATATATAC,0.299
5,GTTGTTCA,-0.0828
6,GCGTCTCC,-0.0737
7,ACTAATTG,0.167
8,TTGGCCAA,-0.0814
9,CGTAGATA,0.0847
10,AGCAACGC,-0.0123
11,AGAAGGTA,0.28
12,ATCACGTG,0.0436
13,CGAGATAA,0.29
14,GGCATCGA,-0.125
15,AGACCTGG,-0.0312
16,AAAATGAT,0.265
17,GAAGCTAA,-0.136
18,AACGGAAG,0.2
19,TCGAAGAA,-0.0713
20,CTGTATAA,0.13
21,AGCTGTCG,-0.197
22,AAGATGAT,0.0727
23,TATATAAA,0.274
24,GTGTCGAA,-0.0549
25,GTAGAGAA,0.0971

row,Sequence,PBM E-score
1,ATGATTAA,0.274
2,GATATTCA,0.0491
3,CACATACA,-0.0173
4,CGAACAAA,0.303
5,ACCTGCTG,0.0821
6,GGAATCTA,0.0443
7,CCTTCATC,-0.195
8,GGAATCGA,-0.059
9,TATAGATA,0.0759
10,ATAGTTAA,0.114
11,ACAAGGAT,0.113
12,GAGAACAA,0.311
13,CTATCAAG,0.067
14,TCGGTTAA,0.168
15,GCTGTAAC,0.0596
16,AATCGGGA,0.0297
17,GCAAACAA,0.272
18,GACAGAAA,0.183
19,GTTATTAA,0.262
20,ATAATTTC,0.17
21,TATGATAA,0.228
22,CACGCTAA,0.0663
23,GACACTAA,0.064
24,AATAAAAT,0.239
25,ATTGCAAG,0.0639

row,Sequence,PBM E-score
1,AGTGATCC,-0.0505
2,ACACTCGT,0.00445
3,CTGACACC,-0.174
4,GAGAAACA,0.218
5,AGTAATGA,0.208
6,GTTAATTA,0.262
7,AAATATAC,0.19
8,TCTCAGCA,0.0139
9,ATAATAAG,0.194
10,GACTTACC,-0.11
11,CAGTATGA,0.143
12,AAATTAAT,0.229
13,GCTATTAC,0.137
14,TCGATCCA,-0.0884
15,CTATTCTC,0.134
16,AATCCGGC,0.0559
17,GATTACTA,0.225
18,AATTTAAA,0.171
19,CAACAGAA,-0.0742
20,GAAAATCA,0.132
21,TGCGAAAA,0.0554
22,CAATTCCA,-0.102
23,GCTAATTA,0.279
24,AACATTAC,0.149
25,AATTGGAG,-0.0503

row,Sequence,PBM E-score
1,CGAATATC,0.154
2,CACTAACA,0.162
3,ATTTTCGG,0.109
4,TGTCGAAA,-0.0162
5,ACGGAAAC,-0.079
6,CATAGTAA,0.198
7,GTGTGATA,0.203
8,AAAGACCT,0.0294
9,AGAATATA,0.14
10,CTACTTCA,-0.0894
11,CTCCCATC,0.0634
12,CGGAGCTA,-0.142
13,CTTGTTTA,0.0644
14,TATTACGA,0.326
15,TAATGGAA,0.256
16,GCAACATA,0.0566
17,TCAAACCA,0.165
18,ACGTCCTA,0.00661
19,ACATAACA,0.285
20,CTGATTAA,0.203
21,AGTGAGTG,-0.0641
22,ATTATTAA,0.378
23,AAACCCTT,0.0938
24,CTAAGTAC,0.016
